Only a selection was taken, and hits are over-represented in it overall.
IMPase cell inh – membrane-permeable compound that blocks inositol monophosphatase; inhibition (IP1 accumulation), % at 46.1 µM; 120,000 tested, under 10 active; P97697; CHO-M1 cells, IP1 accumulation, HTRF TR-FRET ratio; AID 901; active means well fitted curve in the direction sought with a large enough effect in the signal ratio, not every such curve was filed as active; inconclusive means small, poorly fitted or top-dose-only effect, or a change in a side signal; inactive means no such curve, though single readings can be large or run the other way; the % refers to the signal ratio;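 further: cells stimulated with carbachol in lithium chloride buffer; plate controls were DMSO basal wells for no effect and reference inhibitor wells for full effect; higher means more IMPase inhibition seen as more IP1 and lower FRET ratio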
Target sequence (P97697 whole entry, looked up): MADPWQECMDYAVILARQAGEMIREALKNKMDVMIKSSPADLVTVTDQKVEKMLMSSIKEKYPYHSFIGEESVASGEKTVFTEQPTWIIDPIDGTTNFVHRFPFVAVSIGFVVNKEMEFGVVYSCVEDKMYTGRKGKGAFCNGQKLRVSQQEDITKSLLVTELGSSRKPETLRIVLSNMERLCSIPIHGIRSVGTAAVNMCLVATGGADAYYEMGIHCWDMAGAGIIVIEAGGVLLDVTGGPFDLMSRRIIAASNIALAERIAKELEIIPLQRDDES
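The IP-One HTRF competitive assay in carbachol-stimulated CHO-M1 cells quantifies cellular IP1. Compounds spanned up to 46 uM final, and activity is expressed as AC50 from concentration-response fits of the ratio and donor data.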
PNC inhibitor – inhibitors of perinucleolar compartment assembly. PC3M PTB-GFP, PNC prevalence imaging, 16 h; stronger effect = lower value. activity change (PNC), negative = inhibition, % at 10 µM. 140,000 compounds, 3.1% hits. AID 2417;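 active means readout at or below -70, meaning at least 70% loss of cells showing the perinucleolar compartment, a nuclear body marking cancer cells; inconclusive means readout between -30 and a set limit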;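 further: plate controls were DMSO wells for no effect and camptothecin positive control wells for full effect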
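PC3M cells stably expressing PTB-GFP, 750–1000 cells/well, treated 16 h at 37 °C with compound (23 nl of library stock), in duplicate. After paraformaldehyde fixation and Hoechst stain, imaged at 20x; PNC prevalence scored by image analysis.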
ALOX12 inhib – inhibitors of human 12-lipoxygenase (ALOX12) | purified 12-hLO, xylenol orange hydroperoxide absorbance | P18054 | Potency, µM (top dose mostly 57.1 µM), without a hit: top-dose activity change, negative = inhibition, actives largely listed as inhibitors | AID 1452 | 150,000 compounds, 0.12% hits; further: potency means the concentration at half of the fitted maximal effect; nearly all actives have a fitted effect of over 55% in size
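Purified human 12hLO (150 nM), preincubated 15 min with compound, then 40 uM arachidonic acid for 30 min, room temperature, Hepes pH 7.0 with 0.01% Triton X-100. Hydroperoxide detected by ferrous iron/xylenol orange; 573/405 nm absorbance ratio gives reaction progress.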
IMPase Li inh – cell-permeable IMPase inhibitors with lithium potentiation | Potency, µM (top dose mostly 59.4 µM), for the others: at the highest dose activity, negative = IMPase inhibition, usual class: inhibitors | CHO-M1 cells, IP1 TR-FRET (IP-One), carbachol + lithium | 210,000 compounds, 0.35% hits;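 further: IP1 builds up when IMPase is blocked and the TR-FRET signal falls; potency means the concentration at half of the fitted maximal effect; plate controls were basal vehicle for no effect and high inhibitor control for full effect; nearly all actives have a fitted effect of over 50% in size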
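CHO-M1, 2000 cells/well, 16–30 h culture; cpd + low Li+, 30 min 37C; lysis with d2-IP1/Eu-anti-IP1 Ab, 10 min RT; TR-FRET 665/620 ratio and 620 channel; AC50 via Hill.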
Active calls of the source: *; ? = inconclusive; . = not tested or not shown; [ ] = dose if it differs, or a comment. Unless noted, the call rests on the fitted dose curve; in most records, active means well fitted curve in the direction sought with a large enough effect; inconclusive means small, poorly fitted or top-dose-only effect, or another doubt; inactive means no such curve, though single readings can be large; an effect the other way counts as inactive or inconclusive. Unless noted, on the % scale 0 is the no-effect control and ±100 the full control effect.

SMILES	IMPase cell inh	PNC inhibitor	ALOX12 inhib	IMPase Li inh
CCOC(=O)Cn1c(=N)n(Cc2ccccc2)c2ccccc21	-13	2	-5%	-1%[38.3 µM]
CC1(C)CC(=O)C(CC(=O)Nc2ccc(S(N)(=O)=O)cc2)=C(O)C1	0	-90*	4%	3%
CC/C(=N/NC(=O)c1ccc(Br)o1)c1ccc(Cl)cc1	.	?	0%	3%
COc1ccccc1N1CC(C(=O)OCC(=O)c2ccc(F)cc2)CC1=O (stereo unspecified)	4	58	1%	-6%[38.3 µM]
CCOc1ccc(OCCSc2nc3ccccc3[nH]2)cc1	12	-92*	5%	30%
Cn1nnc(NC(=O)c2ccccc2)n1	-9[0.369 µM]	-95*	6%	-1%
O=C(O)Cc1[nH]cnc1C(=O)O	.	.	1%[11.4 µM]	2%
CCOC(=O)N1CCN(C(=O)C2CCCN(Cc3nc(-c4ccc(Cl)cc4)oc3C)C2)CC1 (stereo unspecified)	-2	-100*	0%	2%[38.3 µM]
O=c1cc(-c2ccccc2Cl)oc2c(NS(=O)(=O)c3cc(Cl)cc(Cl)c3O)ccc(O)c12	.	38	0.28µM*	12%
CN(Cc1cccc2ccccc12)Cc1cccc2ccccc12	.	.	0%[11.4 µM]	0%
COc1cc(OC)cc(-n2nnnc2SCC(=O)Nc2ccc(C(C)=O)cc2)c1	-5	43	4%	3.5µM*
Cc1cc(/C=N/NC(=O)Cn2c3ccccc3c(=O)c3ccccc32)c(C)n1-c1ccc(Cl)cc1	10	-88*	-1%	-6%
NS(=O)(=O)c1ccc(NC(=O)C2COc3ccccc3O2)cc1 (stereo unspecified)	0	-6	3%	14%[38.3 µM]
CCSc1nnc(NC(=O)CCc2ccc(OC)cc2)s1	.	59	2%	?
NC(N)=NC(=O)c1nc(Cl)c(N)nc1N	-1	-115*	-3%	-1%
CCN(CC)S(=O)(=O)c1ccc(Cl)c(NC(=O)COc2ccc3c(C)cc(=O)oc3c2)c1	.	-17	1%	-23%
COc1cc2oc(=O)cc(C)c2c(OC)c1OC	.	-22	1%	-2%
O=C(NNS(=O)(=O)c1ccccc1)c1cc2cc3ccccc3nc2s1	10	-106*	-10%	16%[38.3 µM]
Cc1cccc(-c2nc(CS(=O)CC(=O)N3CCc4ccccc4C3)c(C)o2)c1 (stereo unspecified)	-2	-106*	-3%	1%[38.3 µM]
Cc1nc(N2CCN(c3ccccc3)CC2)nc2c1C(=O)CCC2	24	?	1%	30%[38.3 µM]
Cc1nnc(N2C(=O)C(O)=C(C(=O)c3ccco3)C2c2ccc(F)cc2)s1 (stereo unspecified)	?	-13	15%	?
CCOc1cc(CNc2ccc3c(c2)OCCO3)cc(Br)c1OC	10	?	-4%	33%[38.3 µM]
CCOC(=O)N/N=C/c1cn(CCCOc2ccccc2)c2ccccc12	.	-13	-3%	-9%
C=C(C)C1CC=C(C)/C(=N\NC(=O)CCc2ccccc2)C1 (stereo unspecified)	.	-12	-1%	-4%
CC(C)(CCC(C)(C)c1ccccc1)c1ccccc1	.	.	2%[11.4 µM]	13%
SMILES	IMPase cell inh	PNC inhibitor	ALOX12 inhib	IMPase Li inh
COc1cc(C2=NOC(C(=O)NCc3cccs3)C2)cc(OC)c1OC (stereo unspecified)	2	-104*	10%	29%[38.3 µM]
O=C(CCCCCN1C(=O)c2ccccc2C1=O)Nc1ccc2c(c1)OCCO2	-1	37	-2%	15%[38.3 µM]
COc1cccc(NC(=S)NCCN2CCOCC2)c1	.	-91*	4%	1%
O=C(COC(=O)/C=C/c1ccc(Cl)cc1)NCCC1=CCCCC1	.	-90*	-1%	-4%
Cc1ccc2sc(NC(=O)CN3C(=O)c4ccccc4C3=O)nc2c1C	.	-119*	3%	16%
CCCOc1ccc(C2C(C(=O)c3ccc(C)o3)=C(O)C(=O)N2Cc2cccnc2)cc1 (stereo unspecified)	-27	33	-4%	10µM*
CCn1c(CNc2ccc(Cl)cc2)nnc1SCC#N	.	.	.	7%
C/C(N=NC(=[SH+])SCc1ccccc1)=C1\C=CC=CN1.[Cl][Cu]	.	.	.	2%
O=C(COC(=O)c1ccc([N+](=O)[O-])s1)NC(c1ccccc1)c1ccccc1	.	-116*	-4%	1%
CC(=O)SC1CC2=CC(=O)CC[C@]2(C)C2CC[C@@]3(C)[C@@H](CC[C@@]34CCC(=O)O4)C12 (stereo partly specified)	.	.	.	-9%
CN(C)CCCN1C(=O)C(O)=C(C(=O)c2cc3ccccc3o2)C1c1ccccc1 (stereo unspecified)	?	43	2%	10µM*
CCSc1nnc(NC(=O)c2cc3c(s2)CCCC3)s1	-14	?	-3%	5.6µM*
O=[N+]([O-])c1ccc2c(N=Nc3ccc4ccccc4c3O)c(O)cc(S(=O)(=O)O)c2c1	.	.	?	8%
O=C(COC(=O)c1ccc2ncsc2c1)Nc1ncc(Cl)cc1Cl	.	-95*	-2%	0%
COCCCN1C(=O)C(=O)/C(=C(/O)c2ccc(OCC(C)C)cc2C)C1c1cccnc1 (stereo unspecified)	?	-20	3%	?
CCCCC[C@H](O)/C=C/[C@H]1C=CC(=O)[C@@H]1C/C=C\CCCC(=O)O	.	-96*	-15%	3%
Cc1c(Cl)c(-c2n[nH]c(=S)n2-c2ccc(F)cc2)nn1C	?	10	-2%	11µM*
COc1ccc(CCNC(=O)CSc2nncn2N)cc1OC	3	-82*	2%	17%[38.3 µM]
CN1CCc2c(sc3c2C(=O)NC(c2cn(Cc4ccccc4)c4ccccc24)N3)C1 (stereo unspecified)	-2	-103*	4%	14%[38.3 µM]
O=S(=O)(c1ccc(Br)s1)N1CCc2ccccc2C1	13	-119*	-1%	20%
CC[C@@H](C)C(NC(=O)OC(C)(C)C)c1cn([C@@H](Cc2ccc(O)cc2)C(=O)N2CCN(C(=O)OC(C)(C)C)CC2)nn1 (stereo partly specified)	.	.	.	4%
c1ccc(CSc2ncnc3c2cnn3Cc2ccccc2)cc1	11	-112*	-1%	26%[38.3 µM]
Cc1ccc(-c2ccc(SCC(=O)N3CCc4ccccc43)nn2)cc1	1	-83*	3%	12%
Cc1cccc2sc(NC(=O)CN3C(=O)c4ccccc4C3=O)nc12	-9	?	-1%	6%
COc1cccc(CNC(=O)C2CCC(CNS(=O)(=O)c3cccc4nsnc34)CC2)c1 (stereo unspecified)	13	-106*	5%	-3%[38.3 µM]
Cc1cc(OCC(=O)Nc2cc(-c3nn4c(C)nnc4s3)ccc2C)ccc1Cl	1	-27	-1%	28µM*
COc1ccc(-c2nc3ccccc3c(=O)n2CCOc2ccccc2C)cc1	.	-121*	0%	3%
O=C(CNS(=O)(=O)c1ccc(Cl)cc1)OCC(=O)N1CCCc2ccccc21	5	?	-2%	.

Source: PubChem BioAssay (National Center for Advancing Translational Sciences (NCATS))
